Records with an inconclusive call do not appear. Activity calls are given as the source filed them. Unless noted, calls follow the shape of the dose curve; as a rule, active = well fitted curve in the direction sought with a large enough effect; inconclusive = small, poorly fitted or top-dose-only effect, or another doubt; inactive = no such curve, though single readings can be large; an effect the other way counts as inactive or inconclusive. Residues, ends and D or L forms follow the SMILES beside them. *: point of attachment. Cbz = O=C(OCc1ccccc1)*
Key:
WaGa = assay: qHTS assay to identify novel small-molecules to repurpose for Merkel cell carcinoma treatment (AID 1296009); conditions: MCC and control cell lines, CellTiter-Glo viability, 72 h; series mostly up to 46 µM; also: nearly all actives have a fitted effect of over 60% in size; also: potency is read from the fitted curve at half-maximal effect
Method in brief: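 Cells were incubated with compound for 72 hr at 37 degree celsius before CellTiter-Glo addition. Luminescence was normalized with no-cell wells as full cytotoxicity and DMSO as baseline.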

CASKI = assay: Primary qHTS to identify gynecologic anti-cancer compounds using libraries of approved drugs and bioactive compounds (AID 1345084); conditions: Gynecologic cancer cell panel viability, ATPlite luminescence, 48 h; series mostly up to 57.5 µM; also: nearly all actives have a fitted effect of over 55% in size; also: potency is read from the fitted curve at half-maximal effect
Method in brief: (§1)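 Five-point cytotoxicity, 48 h drug exposure at 37 C, 5% CO2, on cells seeded 16 h beforehand. ATP content read by ATPlite luminescence.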

Es-2 = assay: as above; conditions: Gynecologic cancer cell panel viability, ATPlite luminescence, 48 h; series mostly up to 57.5 µM
Method in brief: as §1

HeLa = assay: as above; conditions: Gynecologic cancer cell panel viability, ATPlite luminescence, 48 h; series mostly up to 57.5 µM
Method in brief: as §1

Hek293T = assay: as above; conditions: Gynecologic cancer cell panel viability, ATPlite luminescence, 48 h, control line for the selectivity index; series mostly up to 57.5 µM
Method in brief: as §1

JEG-3 = assay: as above; conditions: Gynecologic cancer cell panel viability, ATPlite luminescence, 48 h; series mostly up to 57.5 µM
Method in brief: as §1

Tov-21-G = assay: as above; conditions: Gynecologic cancer cell panel viability, ATPlite luminescence, 48 h; series mostly up to 57.5 µM
Method in brief: as §1

Tov112D = assay: as above; conditions: Gynecologic cancer cell panel viability, ATPlite luminescence, 48 h; series mostly up to 57.5 µM
Method in brief: as §1

[1] = Drug repurposing screens with cells derived from glioblastoma tumor samples (AID 1345199); conditions: GBM patient neurospheres viability, ATP luminescence, 48 h; Potency: tumour line A; series mostly up to 46.1 µM; also: nearly all actives have a fitted effect of over 40% in size; also: potency is read from the fitted curve at half-maximal effect
Method in brief: (§2)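 Four patient lines of CD133+ GBM neurospheres were screened at several concentrations; hits were retested in those lines plus three slower-growing GBM lines, using 48-hour treatment and ATP-based viability.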

astro = assay: as above; conditions: viability, ATP luminescence, 48 h; series mostly up to 45.9 µM
Method in brief: as §2

OV90 = assay: Primary qHTS to identify gynecologic anti-cancer compounds using libraries of approved drugs and bioactive compounds (AID 1345084); conditions: Gynecologic cancer cell panel viability, ATPlite luminescence, 48 h; series mostly up to 57.5 µM; also: nearly all actives have a fitted effect of over 55% in size; also: potency is read from the fitted curve at half-maximal effect
Method in brief: as §1

[2] = qHTS assay to identify inhibitors of the type 1 interferon - major histocompatibility complex class I in skeletal muscle: Counter screen cell viability and HiBit confirmation (AID 1347412); conditions: iHSKM muscle cells + IFN-b, HiBiT or CellTiter-Glo, 24 h; Potency: HiBiT; Viability, at 45.9 µM (top of the series); also: nearly all actives have a fitted effect of over 60% in size; also: potency is read from the fitted curve at half-maximal effect
Method in brief: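 CRISPR HLA-B*08:01-HiBit immortalized human myoblasts (C25cl48) stimulated with 4 ng/ml IFN-beta and compounds (12-point 1:3, top 46 uM final) for 24 h at 37 C. Duplicate plates read by HiBit lytic luminescence or CellTiter Glo ATP.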

PA-1 = assay: Primary qHTS to identify gynecologic anti-cancer compounds using libraries of approved drugs and bioactive compounds (AID 1345084); conditions: Gynecologic cancer cell panel viability, ATPlite luminescence, 48 h; series mostly up to 57.5 µM; also: nearly all actives have a fitted effect of over 55% in size; also: potency is read from the fitted curve at half-maximal effect
Method in brief: as §1

SKOV3 = assay: as above; conditions: Gynecologic cancer cell panel viability, ATPlite luminescence, 48 h; series mostly up to 57.5 µM
Method in brief: as §1

C33A = assay: as above; conditions: Gynecologic cancer cell panel viability, ATPlite luminescence, 48 h; series mostly up to 57.5 µM
Method in brief: as §1

[3] = molecular target: Nuclear receptor subfamily 1 group I member 2 (Rattus norvegicus) (UniProt Q9R1A7); assay: qHTS assay for small molecule activators of the rat pregnane X receptor (rPXR) signaling pathway (AID 651751; call rule not given here; also: 0% is about no effect); conditions: rPXR reporter cells, luciferase (One-Glo), 24 h
[4] = qHTS assay for small molecule activators of the human pregnane X receptor (PXR) signaling pathway (AID 720659; call rule not given here; also: 0% is about no effect)

Chain of Nuclear receptor subfamily 1 group I member 2 (Rattus norvegicus) (Q9R1A7 whole entry, looked up): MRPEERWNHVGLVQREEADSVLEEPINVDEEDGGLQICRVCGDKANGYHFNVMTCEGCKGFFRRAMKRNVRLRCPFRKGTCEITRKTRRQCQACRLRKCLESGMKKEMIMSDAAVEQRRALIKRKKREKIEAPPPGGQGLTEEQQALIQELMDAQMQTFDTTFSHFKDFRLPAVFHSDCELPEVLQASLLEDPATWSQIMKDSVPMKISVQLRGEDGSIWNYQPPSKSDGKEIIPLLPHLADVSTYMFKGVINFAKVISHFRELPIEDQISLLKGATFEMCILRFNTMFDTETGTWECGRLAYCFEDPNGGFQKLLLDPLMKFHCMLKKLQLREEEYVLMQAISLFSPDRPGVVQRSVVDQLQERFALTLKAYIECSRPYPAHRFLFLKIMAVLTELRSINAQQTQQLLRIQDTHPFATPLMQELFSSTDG

CCOc1cc2c(c(F)c1OCC)C(=N)N(CC(=O)c1cc(N3CCOCC3)c(OC)c(C(C)(C)C)c1)C2
inactive: Potency (WaGa) | Potency (CASKI) | Potency (Es-2) | Potency (HeLa) | Potency (Hek293T) | Potency (JEG-3) | Potency (Tov-21-G) | Potency (Tov112D)

COC1=C(OC)C(=O)C(CC=C(C)CCC=C(C)CCC=C(C)CCC=C(C)CCC=C(C)CCC=C(C)CCC=C(C)CCC=C(C)CCC=C(C)CCC=C(C)C)=C(C)C1=O
inactive: Potency (WaGa) | Potency [1] | Potency (astro)

Cc1coc2c1C(=O)C(=O)c1c-2ccc2c(C)cccc12
inactive: Potency (WaGa) | Potency (CASKI) | Potency (Es-2) | Potency (HeLa) | Potency (Hek293T) | Potency (OV90) | Potency (Tov-21-G)

COc1cc(O)c2c(c1)C1OC1C[C@H](O)[C@H](O)C(=O)C=CC[C@H](C)OC2=O (stereo partly specified)
active: Potency [2] 8.83 µM

c1cc(N[C@@H]2CCNC2)nc(-c2cnc3ccc(-c4cn[nH]c4)cn23)c1
active: Potency (PA-1) 10 µM | Potency (Tov112D) 14.1 µM
inactive: Potency (Es-2) | Potency (HeLa) | Potency (Hek293T) | Potency (JEG-3) | Potency [2]

Nc1ccc(C(=O)Nc2cccc(-c3nc(N4CCOCC4)c4oc5ncccc5c4n3)c2)cn1
active: Potency (CASKI) 14.1 µM | Potency (PA-1) 3.16 µM | Potency (SKOV3) 15.8 µM

Cc1ccc(-n2[nH]c(C)c(N=Nc3cccc(-c4cccc(C(=O)O)c4)c3O)c2=O)cc1C
inactive: Potency (C33A) | Potency (CASKI) | Potency (HeLa) | Potency (JEG-3) | Potency (OV90) | Potency (SKOV3)
active: Potency (PA-1) 1.58 µM

Cc1ncc(-c2ccnc(Nc3ccc(S(C)(=O)=O)cc3)n2)n1C(C)C
active: Potency (CASKI) 7.08 µM | Potency (Es-2) 10 µM | Potency (HeLa) 7.08 µM | Potency (Hek293T) 5.01 µM | Potency (PA-1) 5.01 µM | Potency (Tov-21-G) 10 µM | Potency (Tov112D) 10 µM
inactive: Potency (JEG-3)

COC[C@H](NC(=O)c1cnc(C)s1)C(=O)N[C@@H](COC)C(=O)N[C@@H](Cc1ccccc1)C(=O)[C@@]1(C)CO1
active: Potency (WaGa) 0.118 µM | Potency [2] 0.198 µM

FC(F)c1nc2ccccc2n1-c1nc(N2CCOCC2)nc(N2CCOCC2)n1
active: Potency (CASKI) 2.24 µM | Potency (Es-2) 14.1 µM | Potency (Hek293T) 2.24 µM | Potency (PA-1) 2 µM | Potency (SKOV3) 2.82 µM

O=C(Nc1cc2cc[nH]c2cn1)c1ccccc1
active: Potency (C33A) 1.41 µM | Potency (CASKI) 1.78 µM | Potency (Es-2) 1.58 µM | Potency (HeLa) 1.41 µM | Potency (Hek293T) 2.24 µM | Potency (JEG-3) 1.12 µM | Potency (OV90) 0.891 µM | Potency (PA-1) 0.891 µM | Potency (SKOV3) 2 µM | Potency (Tov-21-G) 1.26 µM | Potency (Tov112D) 2 µM

CC(C)N1[N]C(=C2C=c3cc(O)ccc3=N2)c2c(N)ncnc21
active: Potency (WaGa) 5.9 µM | Potency (astro) 3.55 µM

OC[C@@H](O)[C@@H](O)[C@H](O)[C@@H](O)CO
inactive: Potency (WaGa) | max response [3] 14.3% | outcome [4]

CCc1nc(-c2cccc(C)c2)c(-c2ccnc(NC(=O)c3ccccc3)c2)s1
inactive: Potency (C33A) | Potency (CASKI) | Potency (Es-2) | Potency (HeLa) | Potency (Hek293T) | Potency (JEG-3) | Potency (PA-1) | Potency (Tov-21-G) | Potency (Tov112D)

N#Cc1c(C2CCNCC2)cc(-c2c(O)cccc2OCC2CC2)nc1N
active: Potency (Tov-21-G) 14.1 µM
inactive: Potency (C33A) | Potency (Es-2) | Potency (HeLa) | Potency (Hek293T) | Potency (OV90) | Potency (Tov112D) | Potency [2]

FC(F)(F)c1ccc(Nc2nc3ccc(Oc4ccnc(-c5ncc(C(F)(F)F)[nH]5)c4)cc3[nH]2)cc1
inactive: Potency (C33A) | Potency (CASKI) | Potency (Es-2) | Potency (HeLa) | Potency (Hek293T) | Potency (JEG-3) | Potency (Tov112D)

CN(C)CCN1C(=O)c2cccc3cc(N)cc(c23)C1=O
active: Potency (WaGa) 9.35 µM | Potency [2] 8.83 µM

CS(=O)(=O)N1CCc2c(-c3cnc(N)nc3)nc(N3CCOCC3)nc21
active: Potency (CASKI) 2 µM | Potency (HeLa) 3.55 µM | Potency (Hek293T) 3.55 µM | Potency (OV90) 4.47 µM | Potency (PA-1) 1.78 µM | Potency (SKOV3) 1.26 µM

OCCNC1CCCc2c1[nH]c1ccc(-c3ccccc3)cc21 (stereo unspecified)
inactive: Potency (Es-2) | Potency (Hek293T) | Potency (JEG-3) | Potency (OV90) | Potency (Tov-21-G) | Potency (Tov112D) | Potency [2]
active: Potency (HeLa) 8.91 µM | Potency (PA-1) 20 µM

O=C(O)c1ccc(Nc2ncc3c(n2)-c2ccc(Cl)cc2C(c2c(F)cccc2F)=NC3)cc1
inactive: Potency (C33A) | Potency (Es-2) | Potency (Hek293T) | Potency (JEG-3) | Potency (OV90) | Potency (SKOV3) | Potency (Tov-21-G)

c1cncc(CN2CCC(n3ncc4c(N5CCOCC5)nc(-c5ccc6[nH]ccc6c5)nc43)CC2)c1
active: Potency (C33A) 31.6 µM | Potency (CASKI) 10 µM | Potency (Hek293T) 11.2 µM | Potency (OV90) 22.4 µM | Potency (PA-1) 17.8 µM | Potency (SKOV3) 10 µM | Potency (Tov-21-G) 12.6 µM | Potency (Tov112D) 28.2 µM

CCCCCCCN(CC)CCCC(O)c1ccc(NS(C)(=O)=O)cc1 (stereo unspecified)
inactive: Potency (WaGa) | Potency (astro)

COc1ccc(S(=O)(=O)Nc2cccnc2Nc2ccc(O)cc2)cc1
active: Potency (C33A) 8.91 µM | Potency (Es-2) 2.24 µM | Potency (HeLa) 1.78 µM | Potency (JEG-3) 2 µM | Potency (PA-1) 1 µM | Potency (SKOV3) 6.31 µM | Potency (Tov112D) 1.78 µM

CC(C)C[C@@H](C=O)NC(=O)[C@H](CC(C)C)NC(=O)[C@H](CC(C)C)NC(=O)OCc1ccccc1 (Cbz-Leu-Leu-Leu-aldehyde)
active: Potency (WaGa) 0.935 µM | Potency [2] 6.25 µM

CCS(=O)(=O)Nc1ccc2[nH]c(O)c(C(=Nc3ccc(CN4CCCCC4)cc3)c3ccccc3)c2c1
active: Potency [2] 0.625 µM

Cc1cc(O)c2c(c1)C(=O)c1cccc(O)c1C2=O
inactive: Potency (WaGa) | max response [3] -1.64% | outcome [4]

Cc1cncc2cccc(S(=O)(=O)N3CCCN(C(=O)CN)C[C@@H]3C)c12
inactive: Potency (C33A) | Potency (CASKI) | Potency (Es-2) | Potency (Hek293T) | Potency (JEG-3) | Potency (OV90) | Potency (PA-1) | Potency (Tov-21-G) | Potency (Tov112D)

Cn1cc(CNCC2CCN(c3ncc(C(=O)NO)cn3)CC2)c2ccccc21
active: Potency (WaGa) 0.0296 µM | Potency [2] 0.157 µM

Cc1cnc(NC(=O)Nc2cc(Br)c(C)cc2OC[C@@H]2CNCCO2)cn1
inactive: Potency (WaGa) | Potency [2]
